The source made the active and inactive calls. How the source made its calls: active means hit-call score of the fitted dose curve at least 0.9, where 1 is the maximum; inactive means score below 0.9.
Assays:
Details in all cases: mRNA level, 48 h; actives raise or lower the signal
[1] = read-out: Cyclin D1 (CCND1), CCND1 (gene 595); assay: LTEA_HepaRG_CCND1: Life Technologies and Expression Analysis (LTEA) Assay for Cyclin D1 (CCND1) using HepaRG (AID 2283451);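 on AC50: TaqMan qRT-PCR transcript level normalised to ACTB GAPDH and POLR2A housekeeping genes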
Summary of the method: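 qRT-PCR (Fluidigm 96.96 array) read-out of transcript level, housekeeping-normalized (ACTB/GAPDH/POLR2A). HepaRG cells, 48 h chemical exposure, 8-point half-log series from 100 uM, 0.5% DMSO vehicle; gain or loss relative to DMSO baseline.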

[2] = read-out: catalase (CAT), CAT (gene 847); assay: LTEA_HepaRG_CAT: Life Technologies and Expression Analysis (LTEA) Assay for catalase (CAT) using HepaRG (AID 2283452)
Summary of the method: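 HepaRG cells in serum-free induction medium, 0.5% DMSO vehicle, exposed 48 h in duplicate over 8 half-log concentrations from 100 uM. CAT mRNA measured by qRT-PCR, normalized to ACTB, GAPDH, POLR2A; bidirectional fit versus DMSO.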

[3] = read-out: flavin-containing dimethylaniline monooxygenases 3 (FMO3), FMO3 (gene 2328); assay: LTEA_HepaRG_FMO3: Life Technologies and Expression Analysis (LTEA) Assay for flavin-containing dimethylaniline monooxygenases 3 (FMO3) using HepaRG (AID 2283453)
Summary of the method: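 Differentiated HepaRG cells in serum-free induction medium, exposed 48 h in duplicate to 8 half-log concentrations up to 100 uM in 0.5% DMSO. FMO3 mRNA by qRT-PCR, normalized to ACTB, GAPDH, POLR2A; bidirectional fit vs DMSO.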

[4] = read-out: Cytochrome P450 (CYP1A1), CYP1A1 (gene 1543); assay: LTEA_HepaRG_CYP1A1: Life Technologies and Expression Analysis (LTEA) Assay for Cytochrome P450 (CYP1A1) using HepaRG (AID 2283454)
Summary of the method: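 qRT-PCR read-out: CYP1A1 transcript normalized to three housekeeping genes, fitted bidirectionally against 0.5% DMSO vehicle baseline. Human HepaRG cells, 48 h chemical exposure, 8-point half-log series topping at 100 uM.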

[5] = read-out: CFLAR gene, CFLAR (gene 8837); assay: LTEA_HepaRG_CFLAR: Life Technologies and Expression Analysis (LTEA) Assay for CFLAR gene using HepaRG (AID 2283455)
Summary of the method: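 Differentiated HepaRG cells in serum-free induction medium were exposed 48 h in duplicate to eight half-log concentrations up to 100 uM in 0.5% DMSO; mRNA measured by TaqMan qRT-PCR, normalized to ACTB, GAPDH, POLR2A; bidirectional fitting versus DMSO.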

[6] = read-out: Forkhead box O1 (FOXO1), FOXO1 (gene 2308); assay: LTEA_HepaRG_FOXO1: Life Technologies and Expression Analysis (LTEA) Assay for Forkhead box O1 (FOXO1) using HepaRG (AID 2283456)
Summary of the method: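 Differentiated HepaRG cells, in serum-free induction medium with 0.5% DMSO, exposed 48 h in duplicate to 8-point half-log series from 100 uM. FOXO1 mRNA measured by TaqMan qRT-PCR, normalized to ACTB, GAPDH, POLR2A; bidirectional fit versus DMSO.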

[7] = read-out: growth arrest and DNA damage 45 (GADD45A), GADD45A (gene 1647); assay: LTEA_HepaRG_GADD45A: Life Technologies and Expression Analysis (LTEA) Assay for growth arrest and DNA damage 45 (GADD45A) using HepaRG (AID 2283458)
Summary of the method: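 Cells plated and cultured 48 h, switched to serum-free induction medium, then dosed for 48 h (100 uM top, half-log dilutions, 0.5% DMSO). RNA was isolated and transcript measured by Fluidigm qRT-PCR.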

[8] = read-out: Forkhead box O3 (FOXO3), FOXO3 (gene 2309); assay: LTEA_HepaRG_FOXO3: Life Technologies and Expression Analysis (LTEA) Assay for Forkhead box O3 (FOXO3) using HepaRG (AID 2283459)
Summary of the method: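 Differentiated human HepaRG cells, 48 h post-plating, exposed in duplicate for 48 h in serum-free induction medium; 8-point half-log series from 100 uM in 0.5% DMSO. FOXO3 mRNA by TaqMan qRT-PCR, normalized to ACTB/GAPDH/POLR2A; bidirectional fit versus DMSO.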

[9] = read-out: ABC Transporter (ABCB1), ABCB1 (gene 5243); assay: LTEA_HepaRG_ABCB1: Life Technologies and Expression Analysis (LTEA) Assay for ABC Transporter (ABCB1) using HepaRG (AID 2283460)
Summary of the method: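 HepaRG cells exposed in duplicate for 48 h in serum-free induction medium to eight half-log concentrations up to 100 uM in 0.5% DMSO. ABCB1 mRNA quantified by qRT-PCR, normalised to ACTB, GAPDH and POLR2A; fitted bidirectionally versus DMSO.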

[10] = read-out: growth arrest and DNA damage 45 (GADD45B), GADD45B (gene 4616); assay: LTEA_HepaRG_GADD45B: Life Technologies and Expression Analysis (LTEA) Assay for growth arrest and DNA damage 45 (GADD45B) using HepaRG (AID 2283461)
Summary of the method: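 qRT-PCR read-out (Fluidigm TaqMan, housekeeping-normalized) of mRNA change in human HepaRG cells after 48 h chemical exposure; 8-point curve, top 100 uM, half-log steps, 0.5% DMSO vehicle; gain or loss fitted relative to DMSO baseline.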

[11] = read-out: ABC Transporter (ABCC3), ABCC3 (gene 8714); assay: LTEA_HepaRG_ABCC3: Life Technologies and Expression Analysis (LTEA) Assay for ABC Transporter (ABCC3) using HepaRG (AID 2283462)
Summary of the method: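 qRT-PCR read-out of ABCC3 transcript, normalized to three housekeeping genes (ACTB, GAPDH, POLR2A), after 48 h chemical exposure of human HepaRG cells. Eight half-log concentrations, highest 100 uM, in 0.5% DMSO; gain or loss fitted relative to DMSO baseline.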

[12] = read-out: ABC Transporter (ABCB11), ABCB11 (gene 8647); assay: LTEA_HepaRG_ABCB11: Life Technologies and Expression Analysis (LTEA) Assay for ABC Transporter (ABCB11) using HepaRG (AID 2283463)
Summary of the method: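 Differentiated human HepaRG cells in serum-free induction medium, dosed in duplicate for 48 h. Eight-point half-log series from 100 uM in 0.5% DMSO; ABCB11 mRNA by qRT-PCR, normalized to ACTB, GAPDH, POLR2A, fitted bidirectionally versus DMSO.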

[13] = read-out: ABC Transporter (ABCC2), ABCC2 (gene 1244); assay: LTEA_HepaRG_ABCC2: Life Technologies and Expression Analysis (LTEA) Assay for ABC Transporter (ABCC2) using HepaRG (AID 2283464)
Summary of the method: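 qRT-PCR (TaqMan, Fluidigm array) read-out of ABCC2 mRNA, normalized to three housekeeping genes. Differentiated HepaRG cells were treated 48 h in serum-free induction medium with 8-point half-log series from 100 uM in 0.5% DMSO; curves fitted bidirectionally relative to DMSO.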

[14] = read-out: Broad substrate specificity ATP-binding cassette transporter ABCG2 (Homo sapiens) (UniProt Q9UNQ0); assay: LTEA_HepaRG_ABCG2: Life Technologies and Expression Analysis (LTEA) Assay for ABC Transporter (ABCG2) using HepaRG (AID 2283465)
Summary of the method: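 Differentiated HepaRG cells were exposed for 48 h in serum-free induction medium to 8 half-log concentrations, top 100 uM, in 0.5% DMSO. ABCG2 mRNA was measured by qRT-PCR, normalized to ACTB, GAPDH and POLR2A, with bidirectional fitting versus DMSO.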

[15] = read-out: ATP-citrate lyase (ACLY), ACLY (gene 47); assay: LTEA_HepaRG_ACLY: Life Technologies and Expression Analysis (LTEA) Assay for ATP-citrate lyase (ACLY) using HepaRG (AID 2283466)
Summary of the method: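 Differentiated HepaRG cells exposed 48 h in serum-free induction medium to eight half-log concentrations up to 100 uM in 0.5% DMSO, duplicates. Transcript measured by Fluidigm TaqMan qRT-PCR, normalized to ACTB, GAPDH, POLR2A; bidirectional fit versus DMSO.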

[16] = read-out: Peroxisomal acyl-coenzyme A oxidase 1 (ACOX1) gene, ACOX1 (gene 51); assay: LTEA_HepaRG_ACOX1: Life Technologies and Expression Analysis (LTEA) Assay for Peroxisomal acyl-coenzyme A oxidase 1 (ACOX1) gene using HepaRG (AID 2283467)
Summary of the method: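 HepaRG cells, plated 48 h then switched to serum-free induction medium, were exposed in duplicate for 48 h to 8-point half-log concentrations up to 100 uM in 0.5% DMSO. ACOX1 mRNA was measured by qRT-PCR, normalized to ACTB/GAPDH/POLR2A, and fitted bidirectionally versus DMSO.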

[17] = read-out: Alkaline Phosphatase, Placental (ALPP) gene, ALPP (gene 250); assay: LTEA_HepaRG_ALPP: Life Technologies and Expression Analysis (LTEA) Assay for Alkaline Phosphatase, Placental (ALPP) gene using HepaRG (AID 2283468)
Summary of the method: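 qRT-PCR readout of ALPP mRNA (Fluidigm TaqMan), normalized to ACTB/GAPDH/POLR2A, after 48 h chemical exposure of HepaRG cells; 8-point half-log series, top 100 uM, 0.5% DMSO vehicle. Bidirectional curve fit versus DMSO baseline.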

[18] = read-out: Bcl-2 (BAD) gene, BAD (gene 572); assay: LTEA_HepaRG_BAD: Life Technologies and Expression Analysis (LTEA) Assay for Bcl-2 (BAD) gene using HepaRG (AID 2283469)
Summary of the method: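 Differentiated HepaRG cells were exposed in duplicate in 0.5% DMSO for 48 h to eight-point half-log concentrations up to 100 uM. BAD mRNA was measured by Fluidigm TaqMan qRT-PCR, normalized to ACTB, GAPDH and POLR2A, and fitted bidirectionally against DMSO.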

[19] = read-out: Bcl-2 (BAX) gene, BAX (gene 581); assay: LTEA_HepaRG_BAX: Life Technologies and Expression Analysis (LTEA) Assay for Bcl-2 (BAX) gene using HepaRG (AID 2283470)
Summary of the method: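 HepaRG (human liver), 48 h exposure, duplicate wells. 8-pt curve, half-log from 100 uM, 0.5% DMSO. BAX transcript by TaqMan qRT-PCR; ACTB/GAPDH/POLR2A normalization; gain or loss vs DMSO baseline.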

Broad substrate specificity ATP-binding cassette transporter ABCG2 (Homo sapiens), sequence (Q9UNQ0 whole entry, looked up): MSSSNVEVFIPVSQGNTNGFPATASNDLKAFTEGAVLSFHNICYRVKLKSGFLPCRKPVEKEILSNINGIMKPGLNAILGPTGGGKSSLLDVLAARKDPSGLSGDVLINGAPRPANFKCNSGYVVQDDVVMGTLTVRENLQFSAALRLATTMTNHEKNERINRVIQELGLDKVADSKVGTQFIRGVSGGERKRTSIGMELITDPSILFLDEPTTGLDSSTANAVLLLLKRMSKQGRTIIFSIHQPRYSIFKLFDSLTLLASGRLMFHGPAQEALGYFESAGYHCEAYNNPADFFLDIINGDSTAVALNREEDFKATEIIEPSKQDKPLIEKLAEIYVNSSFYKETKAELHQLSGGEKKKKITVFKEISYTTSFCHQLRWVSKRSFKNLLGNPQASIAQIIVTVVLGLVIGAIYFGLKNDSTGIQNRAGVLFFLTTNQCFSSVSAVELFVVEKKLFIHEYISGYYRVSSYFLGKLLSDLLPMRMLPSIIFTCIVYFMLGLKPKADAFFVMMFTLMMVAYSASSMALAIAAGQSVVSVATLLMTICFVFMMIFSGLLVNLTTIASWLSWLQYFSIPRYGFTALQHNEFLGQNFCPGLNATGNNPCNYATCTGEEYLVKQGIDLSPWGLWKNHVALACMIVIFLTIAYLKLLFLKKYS

Cc1ccc2oc(CN(Cc3ccccc3)C(=O)Nc3c(F)cc(F)cc3F)c(-c3ccc(Cl)cc3)c2c1
outcome [1]: inactive | AC50 [2]: 8.81 µM (active) | AC50 [3]: 59.5 µM (active) | AC50 [4]: 22 µM (active) | outcome [5]: inactive | outcome [6]: inactive | AC50 [7]: 8.78 µM (active) | outcome [8]: inactive | AC50 [9]: 19.7 µM (active) | outcome [10]: inactive | outcome [11]: inactive | outcome [12]: inactive | AC50 [13]: 13.7 µM (active) | AC50 [14]: 17.6 µM (active) | outcome [15]: inactive | outcome [16]: inactive | outcome [17]: inactive | outcome [18]: inactive | outcome [19]: inactive

CN(C)c1ccc(C(=C2C=CC(=[N+](C)C)C=C2)c2ccc(N(C)C)cc2)cc1
AC50 [1]: 37.1 µM (active) | AC50 [2]: 3.73 µM (active) | AC50 [3]: 4.03 µM (active) | AC50 [4]: 7.18 µM (active) | AC50 [5]: 29.6 µM (active) | AC50 [6]: 10.1 µM (active) | AC50 [7]: 50 µM (active) | AC50 [8]: 17.4 µM (active) | AC50 [9]: 12.9 µM (active) | AC50 [10]: 3.56 µM (active) | AC50 [11]: 85.8 µM (active) | AC50 [12]: 3.65 µM (active) | AC50 [13]: 18.8 µM (active) | outcome [14]: inactive | AC50 [15]: 12.5 µM (active) | AC50 [16]: 12.9 µM (active) | AC50 [17]: 3.9 µM (active) | outcome [19]: inactive

CCCCCCCCCCCO
outcome [1]: inactive | outcome [2]: inactive | outcome [3]: inactive | outcome [4]: inactive | outcome [5]: inactive | outcome [6]: inactive | outcome [7]: inactive | outcome [8]: inactive | outcome [9]: inactive | outcome [10]: inactive | outcome [11]: inactive | outcome [12]: inactive | outcome [13]: inactive | outcome [14]: inactive | outcome [15]: inactive | outcome [16]: inactive | outcome [17]: inactive | outcome [18]: inactive | outcome [19]: inactive
